The list is not random: actives were taken first. Their share in the collection is about 10%.
KB-V1 MDR tox: KB-V1 MDR subline cytotoxicity; KB-V1 MDR cells viability, CellTiter-Glo, 72 h; Potency, µM (highest dose often 46.1 µM), usual class: cytotoxic; 400,000 compounds, 3.4% hits; AID 1347076; note: nearly all actives have a fitted effect of over 60% in size
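KB-V1 MDR subline cells in DMEM (phenol-red free, 10% FBS) exposed to compounds in qHTS concentration series for 72 h at 37 degrees C. Viability read by CellTiter-Glo luminescence; concentration-effect curves fitted after normalization and correction.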
KB-3-1 tox: kills parental KB-3-1 adenocarcinoma cells; KB-3-1 viability, CellTiter-Glo ATP luminescence, 72 h; Potency, µM (top dose mostly 46.1 µM), actives largely listed as cytotoxic; 400,000 compounds, 1.4% hits; AID 1347075; note: nearly all actives have a fitted effect of over 60% in size
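Cells are dispensed, compounds pinned in, plates held at 37 °C for 72 h, then CellTiter-Glo is added and luminescence read after 10 minutes. Cell line: parental KB-3-1 in phenol-red-free DMEM, 10% FBS.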
SW480 rereplic: inducers of DNA re-replication in SW480 colon cancer cells; SW480 DNA re-replication, Hoechst DNA content imaging, 48 h; Potency, µM (titrated, usually from 46.1 µM), most hits filed as activators; 340,000 compounds, 1.8% hits; AID 624297; note: nearly all actives have a fitted effect of over 55% in size
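Compounds, transferred as 23 nL by pin tool, were incubated with cells for 48 hr; DNA content per nucleus was then quantified by Hoechst staining and fluorescence plate imaging.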
VP16 counter: Gal4-VP16 reporter inhibition counter-screen; Potency, µM (doses to about 53.6 µM), hits mostly inhibitors; Drosophila S2 Gal4-VP16 UAS-luciferase, luminescence, 20 h; AID 2546; 310,000 compounds, 3.5% hits;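 note: Gal4-VP16 expression switched on by copper sulfate through the metallothionein promoter; nearly all actives have a fitted effect of over 50% in size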
MCF10A rerep: induces DNA re-replication in MCF 10a normal breast cells; MCF 10A DNA re-replication, Hoechst nuclear intensity, 48 h; Potency, µM (top dose mostly 46.1 µM), actives largely listed as activators; 350,000 compounds, 2.9% hits; AID 624296; note: nearly all actives have a fitted effect of over 50% in size
RORg inh: blocks mouse ROR gamma transcriptional activity; P51450; Drosophila S2 Gal4-RORgamma UAS-luciferase reporter, 20 h; Potency, µM (titrated, usually from 53.6 µM), hits mostly inhibitors; 310,000 compounds, 5.4% hits; AID 2551; note: nearly all actives have a fitted effect of over 60% in size
Target sequence (P51450 whole entry, looked up, the tested form may be a part): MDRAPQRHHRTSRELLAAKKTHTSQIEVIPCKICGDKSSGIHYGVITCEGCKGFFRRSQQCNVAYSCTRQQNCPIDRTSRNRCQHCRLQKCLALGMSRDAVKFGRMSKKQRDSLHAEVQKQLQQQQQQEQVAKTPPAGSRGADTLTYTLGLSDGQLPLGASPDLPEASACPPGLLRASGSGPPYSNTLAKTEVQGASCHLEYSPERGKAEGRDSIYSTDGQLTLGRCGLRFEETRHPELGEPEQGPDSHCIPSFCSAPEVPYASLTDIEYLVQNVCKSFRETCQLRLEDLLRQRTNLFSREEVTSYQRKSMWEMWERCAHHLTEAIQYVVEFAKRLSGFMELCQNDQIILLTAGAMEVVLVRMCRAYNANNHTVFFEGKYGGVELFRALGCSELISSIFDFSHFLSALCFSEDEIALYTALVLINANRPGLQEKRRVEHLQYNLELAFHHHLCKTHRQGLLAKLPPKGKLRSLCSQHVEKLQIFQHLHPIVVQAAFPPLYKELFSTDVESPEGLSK
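Luminescence from a UAS-regulated Photinus luciferase reporter in stably transfected Drosophila Schneider cells is measured; decreased signal marks ROR gamma inhibition. Fusion expression is induced by 700 uM copper sulfate for 20 hr.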
Large screens that a line does not name were inactive. Calls come from the whole dose curve; as a rule, active = well fitted curve in the direction sought with a large enough effect; inconclusive = small, poorly fitted or top-dose-only effect, or another doubt; inactive = no such curve, though single readings can be large; an effect the other way counts as inactive or inconclusive.

Cc1cc(C(=O)CSc2nc3ccc(Cl)cc3[nH]2)c(C)n1Cc1ccco1	KB-V1 MDR tox 21µM, MCF10A rerep inconclusive (no result: VP16 counter, RORg inh)
COc1ccc(-c2nc3ccccc3n2Cc2ccccc2)cc1	VP16 counter inconclusive, RORg inh 4µM
CCN(CC)S(=O)(=O)c1ccc(C(=O)Nc2nnc(COC)o2)cc1	VP16 counter 16µM, RORg inh 3.5µM
CN1CCN(C(=S)SCc2nc(N)nc(Nc3ccc(F)cc3)n2)CC1	none
Cc1cc(C)c2c(c1)/C(=c1/sc3n(c1=O)CN(c1ccccc1)CN=3)C(=O)N2	KB-V1 MDR tox 16.4µM, KB-3-1 tox inconclusive
O=C(NC1CCCCC1)c1ccc(CSc2nc3ccncc3n2Cc2cccc(F)c2)cc1	none (no result: SW480 rereplic, VP16 counter, MCF10A rerep, RORg inh)
O=C(C1CCN(S(=O)(=O)c2c(Cl)cccc2Cl)CC1)N1CCCCCCC1	SW480 rereplic 4.1µM (no result: VP16 counter, RORg inh)
CCCCCc1c(-c2ccccc2)ncn1CCc1ccccc1OC	KB-V1 MDR tox 15µM, KB-3-1 tox inconclusive (no result: SW480 rereplic, VP16 counter, MCF10A rerep, RORg inh)
C/C(=N\NC(=O)c1ccc([N+](=O)[O-])cc1)c1cc2ccccc2oc1=O	SW480 rereplic inconclusive, VP16 counter inconclusive, RORg inh 16µM
C=CCNC(=S)Nc1cc(C)ccn1	SW480 rereplic inconclusive, VP16 counter 4µM, RORg inh 1µM
O=C(O)CCCC/C=C\C[C@@H](O)/C=C/C=C/C=C\[C@@H](O)CCCC(=O)O	none (no result: KB-V1 MDR tox, KB-3-1 tox, SW480 rereplic, MCF10A rerep)
CC(C)CC1NC(=S)N(Cc2ccccc2)C1=O (stereo unspecified)	KB-V1 MDR tox 21µM, KB-3-1 tox inconclusive, SW480 rereplic inconclusive, MCF10A rerep inconclusive, RORg inh inconclusive
CCOC(=O)N1CCC(N(CCCOC)C(=O)Nc2cccc(OC)c2)CC1	none
COc1ccc(C(=O)Oc2cc3c4c(c2)C(C)=CC(C)(C)N4C(=O)C3=O)cc1OC	none
COc1cc(/C=C/C(=O)OCC(=O)NNC(=O)c2cc(Cl)ccc2OC)ccc1O	none (no result: VP16 counter, RORg inh)
COc1ccc(C[C@@H]2C(=O)N[C@H](C)C(=O)N(C)[C@@H]3Cc4ccc(cc4)Oc4cc(ccc4O)C[C@H](C(=O)N[C@@H](C)C(=O)N[C@H](C)C(=O)N2C)N(C)C3=O)cc1	none (no result: SW480 rereplic, VP16 counter, MCF10A rerep, RORg inh)
Cc1cc(N(C)NC(=S)Nc2ccccc2)nc(C)n1	SW480 rereplic 1.8µM
CC(C)CC(=O)N(Cc1ccccc1)S(=O)(=O)c1ccc2c(c1)oc(=O)n2C	none (no result: SW480 rereplic, VP16 counter, MCF10A rerep, RORg inh)
CC(C)(C)c1cc(NC(=O)C2(C)CCN2C(=O)C2(c3ccccc3)CCCC2)no1 (stereo unspecified)	KB-V1 MDR tox inconclusive (no result: SW480 rereplic, VP16 counter, MCF10A rerep, RORg inh)
Cc1ccc(-n2nc(C)c3c(C)c(CCC(=O)Nc4ccc(CN5CCCC5)cc4)c(C)nc32)cc1	SW480 rereplic inconclusive, MCF10A rerep 26µM, RORg inh inconclusive
Cc1ccc2c(c1)c(=O)c1ccccc1n2CCCC(=O)Nc1cc(Cl)ccc1C	KB-3-1 tox inconclusive (no result: SW480 rereplic, VP16 counter, MCF10A rerep, RORg inh)
CSc1ccc(C(O)c2ncc(-c3ccccc3Cl)[nH]2)cc1 (stereo unspecified)	none (no result: SW480 rereplic, VP16 counter, MCF10A rerep, RORg inh)
Oc1ccc(CN2CCCCC2)c2cccnc12	KB-V1 MDR tox inconclusive, KB-3-1 tox inconclusive, VP16 counter 7.9µM, RORg inh 7.1µM
CCOC(=O)N1CCN(C(=S)NC(=O)c2ccnn2C)CC1	VP16 counter 31.6µM, RORg inh inconclusive
COc1ccc(CN2CCCCCC2)cc1	none
COc1cccc(NC(=S)NCc2cccs2)c1	VP16 counter inconclusive, RORg inh 10µM
Cc1[nH]c2ccccc2c1C(=O)C(C)OC(=O)c1ccc([N+](=O)[O-])o1 (stereo unspecified)	KB-V1 MDR tox inconclusive, KB-3-1 tox inconclusive, SW480 rereplic inconclusive, MCF10A rerep 23µM, RORg inh 14µM
Cc1ccc(NC(=O)CCC(=O)N2Cc3ccccc3Oc3ncccc32)cc1	none (no result: SW480 rereplic, VP16 counter, MCF10A rerep, RORg inh)
COc1ccc(NC(=O)NNC(=O)c2ccc3ccccc3c2O)c(OC)c1	KB-V1 MDR tox inconclusive
CN(Cc1cccs1)C(=O)c1cccc(S(=O)(=O)N2CCCCCC2)c1	KB-V1 MDR tox 18.4µM (no result: VP16 counter, RORg inh)
CC(=O)Nc1ccc(C=NNc2ccc([N+](=O)[O-])cc2S(=O)(=O)Nc2ccccc2C(=O)O)cc1	MCF10A rerep 21µM (no result: VP16 counter, RORg inh)
Cc1cccc(NC(=O)c2ccc3c(O)c(S(=O)(=O)c4ccccc4)c(=O)[nH]c3c2)c1C	none (no result: SW480 rereplic, VP16 counter, MCF10A rerep, RORg inh)
Cc1cc(NC(=O)COc2ccc(Cl)cc2Cl)n(-c2ccccc2)n1	KB-V1 MDR tox inconclusive
O=C(O)CCn1cc(C2CC(c3ccccc3)=NN2c2ccccc2)c(-c2ccccc2)n1 (stereo unspecified)	SW480 rereplic 23µM, MCF10A rerep 12µM
O=C(Nc1nnc(-c2ccncc2)s1)C1CCCO1 (stereo unspecified)	none
c1ccc(-c2nnc(SCc3nc4ccccc4[nH]3)n2Cc2ccco2)nc1	KB-V1 MDR tox 2.6µM
Cc1cccc(NC(=O)CSc2nc3ccc(N4C(=O)c5ccccc5C4=O)cc3s2)c1C	SW480 rereplic inconclusive, MCF10A rerep 9.2µM
Cc1c(/C=N\NC(=O)c2csc3ccccc23)cnn1C	KB-V1 MDR tox inconclusive, KB-3-1 tox inconclusive, SW480 rereplic 21µM, MCF10A rerep inconclusive, RORg inh inconclusive

Screens deposited in PubChem by National Center for Advancing Translational Sciences (NCATS).
